How the values were obtained:
Experiment in all cases: DAPPL (digital affinity profiling via proximity ligation, sequencing); 10 mM Tris-HCl pH 7.5, 50 mM NaCl, 1 mM DTT, 4% glycerol, room temperature, 30 min; GST-TFs on glutathione beads, 16-mer random dsDNA library, 0.1% formaldehyde crosslink after washing; high values mean tight binding
[1] = target: T1, FEV (Homo sapiens, UniProt Q99581 1-238); conditions: protein: recombinant; tags: N-terminal GST; dsDNA, one strand shown
T1 sequence: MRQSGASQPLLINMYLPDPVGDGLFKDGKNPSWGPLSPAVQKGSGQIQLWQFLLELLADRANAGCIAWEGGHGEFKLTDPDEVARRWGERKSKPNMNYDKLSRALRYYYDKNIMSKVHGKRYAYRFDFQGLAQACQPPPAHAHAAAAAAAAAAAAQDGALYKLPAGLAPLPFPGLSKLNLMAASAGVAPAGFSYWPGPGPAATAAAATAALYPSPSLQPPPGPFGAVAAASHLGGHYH
How it was run: (§1)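 After expression in yeast as GST fusions, human transcription factors were bound to glutathione beads, DNA-barcoded and mixed with a tag-only sample. The pools were incubated with 200 nmole of a 16-mer random double-stranded DNA library in Tris/NaCl/DTT/glycerol buffer (30 min, room temperature), washed and crosslinked with 0.1% formaldehyde. Proximity ligation with BsaI/T4 ligase ran for 1 h at 37 °C, before PCR amplification and sequencing on an Illumina NextSeq500. Binding signal is a hexamer's read frequency for a factor divided by its frequency for the tag-only sample.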

[2] = target: ETV5 (Homo sapiens, UniProt P41161 1-510); conditions: protein: recombinant; tags: N-terminal GST; dsDNA, one strand shown
Sequence of ETV5 (P41161 whole entry): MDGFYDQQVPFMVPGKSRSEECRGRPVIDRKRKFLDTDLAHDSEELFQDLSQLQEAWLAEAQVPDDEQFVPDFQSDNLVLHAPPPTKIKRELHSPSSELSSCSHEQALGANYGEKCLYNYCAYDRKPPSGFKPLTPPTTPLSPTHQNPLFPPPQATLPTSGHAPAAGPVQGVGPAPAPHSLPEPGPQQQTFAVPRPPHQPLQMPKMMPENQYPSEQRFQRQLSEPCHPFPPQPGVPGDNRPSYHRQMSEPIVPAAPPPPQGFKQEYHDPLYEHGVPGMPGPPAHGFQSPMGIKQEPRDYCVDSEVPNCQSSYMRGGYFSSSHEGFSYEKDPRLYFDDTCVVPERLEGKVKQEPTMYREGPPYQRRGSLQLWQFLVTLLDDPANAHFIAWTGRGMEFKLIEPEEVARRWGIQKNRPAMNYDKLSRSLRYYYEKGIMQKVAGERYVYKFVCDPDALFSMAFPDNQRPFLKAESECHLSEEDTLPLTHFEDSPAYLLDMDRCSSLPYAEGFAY
How it was run: as §1

[3] = target: HSF1 (Homo sapiens, UniProt Q00613 1-529); conditions: protein: recombinant; tags: N-terminal GST; chain copies: 3; dsDNA, one strand shown
Sequence of HSF1 (Q00613 whole entry): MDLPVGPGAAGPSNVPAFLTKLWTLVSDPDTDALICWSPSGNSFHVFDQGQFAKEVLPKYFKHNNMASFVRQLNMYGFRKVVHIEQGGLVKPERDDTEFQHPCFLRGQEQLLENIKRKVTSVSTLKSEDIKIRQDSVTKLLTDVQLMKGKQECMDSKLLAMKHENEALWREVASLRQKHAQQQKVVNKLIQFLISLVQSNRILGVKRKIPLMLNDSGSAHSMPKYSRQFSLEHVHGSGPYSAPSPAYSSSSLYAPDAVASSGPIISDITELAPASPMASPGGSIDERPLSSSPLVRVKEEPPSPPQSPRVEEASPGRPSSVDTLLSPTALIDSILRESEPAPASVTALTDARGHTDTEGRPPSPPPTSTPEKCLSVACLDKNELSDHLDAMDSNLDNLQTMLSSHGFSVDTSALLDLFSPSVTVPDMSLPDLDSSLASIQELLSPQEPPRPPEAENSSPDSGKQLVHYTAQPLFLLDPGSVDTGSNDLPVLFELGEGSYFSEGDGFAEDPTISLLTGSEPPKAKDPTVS
How it was run: as §1

[4] = target: T2, SPIC (Homo sapiens, UniProt Q8N5J4 1-248); conditions: protein: recombinant; tags: N-terminal GST; dsDNA, one strand shown
T2 sequence: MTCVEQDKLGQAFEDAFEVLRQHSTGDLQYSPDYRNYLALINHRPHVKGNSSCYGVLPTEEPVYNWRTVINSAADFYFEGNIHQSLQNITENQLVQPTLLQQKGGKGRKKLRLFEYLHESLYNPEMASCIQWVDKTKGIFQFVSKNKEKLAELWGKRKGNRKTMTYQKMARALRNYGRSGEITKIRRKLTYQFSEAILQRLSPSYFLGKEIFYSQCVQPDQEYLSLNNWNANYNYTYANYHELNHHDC
How it was run: as §1

[5] = target: ELF4 (Homo sapiens, UniProt Q99607 1-663); conditions: protein: recombinant; tags: N-terminal GST; dsDNA, one strand shown
Sequence of ELF4 (Q99607 whole entry): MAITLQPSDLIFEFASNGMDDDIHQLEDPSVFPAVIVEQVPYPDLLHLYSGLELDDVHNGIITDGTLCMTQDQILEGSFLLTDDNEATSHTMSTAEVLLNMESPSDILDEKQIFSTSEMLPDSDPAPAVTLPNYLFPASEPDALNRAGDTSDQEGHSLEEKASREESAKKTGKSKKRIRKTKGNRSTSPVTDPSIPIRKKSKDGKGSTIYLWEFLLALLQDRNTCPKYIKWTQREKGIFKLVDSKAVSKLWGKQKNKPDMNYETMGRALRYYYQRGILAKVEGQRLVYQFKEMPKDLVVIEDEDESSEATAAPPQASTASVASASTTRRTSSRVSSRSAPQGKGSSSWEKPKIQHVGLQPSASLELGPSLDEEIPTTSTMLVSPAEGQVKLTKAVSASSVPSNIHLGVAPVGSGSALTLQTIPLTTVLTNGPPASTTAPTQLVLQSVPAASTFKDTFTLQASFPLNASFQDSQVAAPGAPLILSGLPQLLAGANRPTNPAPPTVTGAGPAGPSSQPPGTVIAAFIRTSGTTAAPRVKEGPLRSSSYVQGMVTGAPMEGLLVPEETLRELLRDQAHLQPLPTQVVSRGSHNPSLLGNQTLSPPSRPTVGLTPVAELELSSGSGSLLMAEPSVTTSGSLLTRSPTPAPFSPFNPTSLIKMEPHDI
How it was run: as §1

[6] = target: T3, ELK4 (Homo sapiens, UniProt P28324-2 1-405); conditions: protein: recombinant; tags: N-terminal GST; dsDNA, one strand shown
T3 sequence: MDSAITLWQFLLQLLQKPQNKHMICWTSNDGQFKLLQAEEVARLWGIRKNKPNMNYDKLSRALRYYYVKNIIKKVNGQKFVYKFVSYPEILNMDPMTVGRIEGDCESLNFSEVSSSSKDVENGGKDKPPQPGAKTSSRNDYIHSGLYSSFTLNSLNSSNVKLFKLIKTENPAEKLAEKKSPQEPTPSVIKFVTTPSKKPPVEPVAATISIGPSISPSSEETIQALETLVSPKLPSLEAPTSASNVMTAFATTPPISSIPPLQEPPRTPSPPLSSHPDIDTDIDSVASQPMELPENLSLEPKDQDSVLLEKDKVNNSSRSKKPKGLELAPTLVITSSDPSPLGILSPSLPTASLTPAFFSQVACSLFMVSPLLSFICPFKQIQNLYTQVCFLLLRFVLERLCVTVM
How it was run: as §1

[7] = target: T4, ETV2 (Homo sapiens, UniProt O00321 1-342); conditions: protein: recombinant; tags: N-terminal GST; dsDNA, one strand shown
T4 sequence: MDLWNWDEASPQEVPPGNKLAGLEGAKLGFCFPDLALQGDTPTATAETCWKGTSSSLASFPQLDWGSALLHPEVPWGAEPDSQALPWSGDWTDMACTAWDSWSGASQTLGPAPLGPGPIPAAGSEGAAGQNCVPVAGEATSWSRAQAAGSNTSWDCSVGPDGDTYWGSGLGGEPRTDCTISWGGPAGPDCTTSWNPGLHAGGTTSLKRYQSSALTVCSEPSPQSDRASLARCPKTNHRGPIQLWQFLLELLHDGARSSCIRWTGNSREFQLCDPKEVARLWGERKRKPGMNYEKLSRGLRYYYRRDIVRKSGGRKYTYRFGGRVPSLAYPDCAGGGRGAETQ
How it was run: as §1

[8] = target: T5, ELF3 (Homo sapiens, UniProt P78545 1-371); conditions: protein: recombinant; tags: N-terminal GST; dsDNA, one strand shown
T5 sequence: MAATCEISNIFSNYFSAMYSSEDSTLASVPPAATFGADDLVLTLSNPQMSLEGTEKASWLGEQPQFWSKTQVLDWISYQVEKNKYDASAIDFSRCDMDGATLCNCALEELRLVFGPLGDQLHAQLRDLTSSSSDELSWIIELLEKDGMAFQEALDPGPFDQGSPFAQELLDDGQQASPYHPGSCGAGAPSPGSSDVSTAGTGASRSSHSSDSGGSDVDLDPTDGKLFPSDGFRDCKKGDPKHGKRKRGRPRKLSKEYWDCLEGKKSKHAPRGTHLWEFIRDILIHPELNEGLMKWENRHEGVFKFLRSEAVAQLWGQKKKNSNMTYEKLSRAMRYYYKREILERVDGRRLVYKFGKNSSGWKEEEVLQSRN
How it was run: as §1

[9] = target: CRX (Homo sapiens, UniProt O43186 1-299); conditions: protein: recombinant; tags: N-terminal GST; dsDNA, one strand shown
Sequence of CRX (O43186 whole entry): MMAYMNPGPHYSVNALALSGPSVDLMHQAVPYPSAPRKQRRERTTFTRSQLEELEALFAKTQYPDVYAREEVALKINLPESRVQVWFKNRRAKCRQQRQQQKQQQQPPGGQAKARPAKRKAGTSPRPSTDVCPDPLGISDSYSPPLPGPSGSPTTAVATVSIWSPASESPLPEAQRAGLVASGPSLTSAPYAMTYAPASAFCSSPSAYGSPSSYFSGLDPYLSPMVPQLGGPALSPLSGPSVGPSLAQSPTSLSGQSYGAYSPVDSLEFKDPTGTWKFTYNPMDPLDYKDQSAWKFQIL
How it was run: as §1

[10] = target: ETV1 (Homo sapiens, UniProt P50549 1-477); conditions: protein: recombinant; tags: N-terminal GST; dsDNA, one strand shown
Sequence of ETV1 (P50549 whole entry): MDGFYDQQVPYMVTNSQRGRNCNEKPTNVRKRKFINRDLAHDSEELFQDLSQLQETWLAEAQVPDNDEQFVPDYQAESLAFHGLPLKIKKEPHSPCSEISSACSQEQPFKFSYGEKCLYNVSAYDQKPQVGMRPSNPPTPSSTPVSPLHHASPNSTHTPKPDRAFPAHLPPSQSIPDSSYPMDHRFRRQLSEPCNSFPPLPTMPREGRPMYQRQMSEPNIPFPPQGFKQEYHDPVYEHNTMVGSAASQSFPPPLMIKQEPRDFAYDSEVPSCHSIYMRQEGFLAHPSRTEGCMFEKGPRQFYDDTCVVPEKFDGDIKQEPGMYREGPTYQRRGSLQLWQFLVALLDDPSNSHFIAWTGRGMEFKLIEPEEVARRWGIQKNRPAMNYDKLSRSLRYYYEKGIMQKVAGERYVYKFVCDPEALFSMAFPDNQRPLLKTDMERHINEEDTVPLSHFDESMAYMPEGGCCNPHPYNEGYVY
How it was run: as §1

[11] = target: T6, ERF (Homo sapiens, UniProt P50548 1-548); conditions: protein: recombinant; tags: N-terminal GST; dsDNA, one strand shown
T6 sequence: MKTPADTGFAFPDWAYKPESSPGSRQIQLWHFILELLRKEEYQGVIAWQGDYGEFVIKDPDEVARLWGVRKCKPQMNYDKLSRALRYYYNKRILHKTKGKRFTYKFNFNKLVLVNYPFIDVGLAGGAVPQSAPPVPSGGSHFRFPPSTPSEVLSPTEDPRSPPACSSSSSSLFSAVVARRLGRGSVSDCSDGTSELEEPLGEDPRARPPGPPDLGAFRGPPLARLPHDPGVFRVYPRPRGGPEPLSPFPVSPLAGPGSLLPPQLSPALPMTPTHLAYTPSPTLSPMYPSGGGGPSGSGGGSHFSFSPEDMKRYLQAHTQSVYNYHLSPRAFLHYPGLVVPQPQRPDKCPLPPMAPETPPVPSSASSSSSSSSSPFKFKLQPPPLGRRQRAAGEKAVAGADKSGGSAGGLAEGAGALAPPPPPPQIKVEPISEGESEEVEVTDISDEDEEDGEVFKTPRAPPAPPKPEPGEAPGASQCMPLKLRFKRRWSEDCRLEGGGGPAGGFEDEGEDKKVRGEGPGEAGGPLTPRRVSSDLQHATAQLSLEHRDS
How it was run: as §1

[12] = target: T7, ETV3L (Homo sapiens, UniProt Q6ZN32 1-361); conditions: protein: recombinant; tags: N-terminal GST; dsDNA, one strand shown
T7 sequence: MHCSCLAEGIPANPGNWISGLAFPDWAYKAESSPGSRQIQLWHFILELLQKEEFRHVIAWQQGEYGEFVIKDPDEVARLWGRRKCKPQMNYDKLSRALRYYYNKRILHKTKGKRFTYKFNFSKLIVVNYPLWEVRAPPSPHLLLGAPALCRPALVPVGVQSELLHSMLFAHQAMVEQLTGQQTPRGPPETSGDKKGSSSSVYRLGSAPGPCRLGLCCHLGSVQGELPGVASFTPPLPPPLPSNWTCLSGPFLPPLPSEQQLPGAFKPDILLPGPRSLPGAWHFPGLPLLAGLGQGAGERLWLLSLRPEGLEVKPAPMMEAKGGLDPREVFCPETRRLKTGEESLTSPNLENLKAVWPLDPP
How it was run: as §1

[13] = target: T8, ETS2 (Homo sapiens, UniProt P15036 1-469); conditions: protein: recombinant; tags: N-terminal GST; dsDNA, one strand shown
T8 sequence: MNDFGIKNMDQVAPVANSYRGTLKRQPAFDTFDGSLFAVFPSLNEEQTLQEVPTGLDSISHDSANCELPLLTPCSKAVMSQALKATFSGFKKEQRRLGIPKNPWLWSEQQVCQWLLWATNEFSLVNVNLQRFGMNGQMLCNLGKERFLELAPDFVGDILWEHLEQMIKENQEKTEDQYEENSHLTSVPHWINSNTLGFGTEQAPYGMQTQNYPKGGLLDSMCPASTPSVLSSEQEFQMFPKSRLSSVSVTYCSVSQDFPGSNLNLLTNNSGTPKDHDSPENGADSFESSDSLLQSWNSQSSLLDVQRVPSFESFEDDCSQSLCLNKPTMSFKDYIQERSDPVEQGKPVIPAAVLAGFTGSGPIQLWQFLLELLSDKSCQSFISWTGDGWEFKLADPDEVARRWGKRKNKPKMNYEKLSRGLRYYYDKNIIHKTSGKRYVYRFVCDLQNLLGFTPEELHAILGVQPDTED
How it was run: as §1

[14] = target: T9, SPDEF (Homo sapiens, UniProt O95238 1-335); conditions: protein: recombinant; tags: N-terminal GST; dsDNA, one strand shown
T9 sequence: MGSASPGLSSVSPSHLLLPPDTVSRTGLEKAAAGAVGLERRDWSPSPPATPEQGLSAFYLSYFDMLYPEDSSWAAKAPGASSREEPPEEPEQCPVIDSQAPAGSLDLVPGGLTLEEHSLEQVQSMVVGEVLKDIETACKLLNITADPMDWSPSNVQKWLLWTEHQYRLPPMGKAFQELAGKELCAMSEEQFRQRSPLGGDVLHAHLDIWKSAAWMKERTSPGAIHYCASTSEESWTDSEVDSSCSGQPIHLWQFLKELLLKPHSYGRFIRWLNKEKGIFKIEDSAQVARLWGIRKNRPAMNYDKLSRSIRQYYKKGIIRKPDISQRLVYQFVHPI
How it was run: as §1

[15] = target: T10, ETV7 (Homo sapiens, UniProt Q9Y603 1-341); conditions: protein: recombinant; tags: N-terminal GST; dsDNA, one strand shown
T10 sequence: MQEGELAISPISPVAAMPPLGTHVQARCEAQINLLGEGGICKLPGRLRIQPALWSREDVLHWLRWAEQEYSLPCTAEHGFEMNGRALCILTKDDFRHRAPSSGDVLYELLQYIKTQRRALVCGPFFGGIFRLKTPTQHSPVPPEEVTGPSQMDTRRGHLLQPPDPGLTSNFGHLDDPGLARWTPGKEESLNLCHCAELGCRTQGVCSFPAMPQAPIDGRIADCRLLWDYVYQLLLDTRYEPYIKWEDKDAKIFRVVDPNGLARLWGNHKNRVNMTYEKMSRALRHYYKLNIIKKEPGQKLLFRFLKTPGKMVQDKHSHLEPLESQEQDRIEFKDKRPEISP
How it was run: as §1

[16] = target: T11, ELF5 (Homo sapiens, UniProt Q9UKW6-2 1-255); conditions: protein: recombinant; tags: N-terminal GST; dsDNA, one strand shown
T11 sequence: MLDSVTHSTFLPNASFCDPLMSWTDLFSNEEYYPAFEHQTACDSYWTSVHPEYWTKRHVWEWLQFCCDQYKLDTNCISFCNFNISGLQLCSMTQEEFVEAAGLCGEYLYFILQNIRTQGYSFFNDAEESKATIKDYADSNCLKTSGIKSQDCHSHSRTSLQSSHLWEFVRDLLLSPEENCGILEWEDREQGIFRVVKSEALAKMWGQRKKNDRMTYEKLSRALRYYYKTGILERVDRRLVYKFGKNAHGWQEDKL
How it was run: as §1

[17] = target: T12, ETV3 (Homo sapiens, UniProt P41162-2 1-143); conditions: protein: recombinant; tags: N-terminal GST; dsDNA, one strand shown
T12 sequence: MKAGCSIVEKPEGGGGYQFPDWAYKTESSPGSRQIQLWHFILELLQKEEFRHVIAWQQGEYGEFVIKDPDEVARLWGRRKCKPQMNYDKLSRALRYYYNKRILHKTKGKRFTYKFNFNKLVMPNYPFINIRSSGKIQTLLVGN
How it was run: as §1

[18] = target: ETV6 (Homo sapiens, UniProt P41212 1-452); conditions: protein: recombinant; tags: N-terminal GST; dsDNA, one strand shown
Sequence of ETV6 (P41212 whole entry): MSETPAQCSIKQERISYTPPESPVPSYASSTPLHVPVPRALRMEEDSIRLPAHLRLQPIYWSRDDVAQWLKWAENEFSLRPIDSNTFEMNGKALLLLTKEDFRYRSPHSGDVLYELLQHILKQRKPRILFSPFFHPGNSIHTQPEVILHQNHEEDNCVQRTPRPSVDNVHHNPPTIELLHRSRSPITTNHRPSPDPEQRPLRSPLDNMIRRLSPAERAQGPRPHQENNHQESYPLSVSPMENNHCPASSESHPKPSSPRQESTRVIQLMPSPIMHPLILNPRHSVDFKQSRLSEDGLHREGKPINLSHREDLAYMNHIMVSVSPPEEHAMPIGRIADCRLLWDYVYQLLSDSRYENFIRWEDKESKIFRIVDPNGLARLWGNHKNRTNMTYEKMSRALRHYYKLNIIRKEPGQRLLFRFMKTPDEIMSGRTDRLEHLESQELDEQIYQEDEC
How it was run: as §1

ATCCAT was tested, and the binding signal [1] was 1.24 fold enrichment (6-mer frequency, TF over GST control), the binding signal [2] was 1.17 fold enrichment (6-mer frequency, TF over GST control) and the binding signal [3] was 1.23 fold enrichment (6-mer frequency, TF over GST control). For the same sequence, the binding signal [4] was 1.16 fold enrichment (6-mer frequency, TF over GST control), the binding signal [5] was 1.13 fold enrichment (6-mer frequency, TF over GST control) and the binding signal [6] was 1.14 fold enrichment (6-mer frequency, TF over GST control). The binding signal [7] was 1.19 fold enrichment (6-mer frequency, TF over GST control), the binding signal [8] was 1.32 fold enrichment (6-mer frequency, TF over GST control) and the binding signal [9] was 1.55 fold enrichment (6-mer frequency, TF over GST control). The binding signal [10] was 1.14 fold enrichment (6-mer frequency, TF over GST control), the binding signal [11] was 1.26 fold enrichment (6-mer frequency, TF over GST control) and the binding signal [12] was 1.11 fold enrichment (6-mer frequency, TF over GST control). The binding signal [13] was 1.17 fold enrichment (6-mer frequency, TF over GST control), the binding signal [14] was 1.17 fold enrichment (6-mer frequency, TF over GST control) and the binding signal [15] was 1.11 fold enrichment (6-mer frequency, TF over GST control). For the same sequence, the binding signal [16] was 1.09 fold enrichment (6-mer frequency, TF over GST control), the binding signal [17] was 1.19 fold enrichment (6-mer frequency, TF over GST control) and the binding signal [18] was 1.09 fold enrichment (6-mer frequency, TF over GST control).

— article PMC7862700, “An all-to-all approach to the identification of sequence-specific readers for epigenetic DNA modifications on cytosine”
